According to PubChem BioAssay AID777 (Sanford-Burnham Center for Chemical Genomics, 2007):
In all, about 96,000 compounds went through this assay and about 19,000 (20%) were called active.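 The calls were made as follows: active = blocking of liver enzyme CYP2C9 beyond about 50% at 5 µM (limit read from the data); inactive = the rest.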 These entries were drawn from the full list.

biological target: Cytochrome P450 2C9 (Homo sapiens) (UniProt P11712); experiment: blockers of cytochrome P450 2C9 activity – biochemical, luminescence, ADME assay, primary screen (AID 777); conditions: CYP2C9 Supersomes, luciferin-H conversion, at 5 µM, stronger effect = higher value
Sequence (P11712 whole entry, looked up): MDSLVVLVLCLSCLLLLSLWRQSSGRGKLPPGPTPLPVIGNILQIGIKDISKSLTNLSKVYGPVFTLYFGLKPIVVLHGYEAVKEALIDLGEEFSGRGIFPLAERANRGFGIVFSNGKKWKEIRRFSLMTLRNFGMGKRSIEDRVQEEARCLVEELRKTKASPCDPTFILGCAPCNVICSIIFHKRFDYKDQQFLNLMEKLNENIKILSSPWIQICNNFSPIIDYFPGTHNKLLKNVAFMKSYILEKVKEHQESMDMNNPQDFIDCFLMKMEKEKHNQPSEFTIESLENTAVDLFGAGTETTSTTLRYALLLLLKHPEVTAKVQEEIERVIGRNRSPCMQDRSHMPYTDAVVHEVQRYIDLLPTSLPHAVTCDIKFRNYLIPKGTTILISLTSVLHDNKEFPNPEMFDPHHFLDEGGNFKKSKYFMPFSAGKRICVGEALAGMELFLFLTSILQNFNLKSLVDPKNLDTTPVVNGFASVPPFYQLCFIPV

Compound	inhibition
C/C(=C\c1ccco1)C1Nc2cccc3cccc(c23)N1	55.5% (active)
Cc1csc(NC(=O)C2CCCN2C(=O)OCC(C)C)n1 (configuration not stated)	21.7% (inactive)
CCC(C)N1C(=O)S/C(=C/c2ccc(Sc3nc4ccccc4[nH]3)o2)C1=O (configuration not stated)	60% (active)
CCN(CC(=O)Nc1ccccc1OC)C(=O)Cn1cnc2ccccc2c1=O	14.4% (inactive)
O=C(Cn1nnc(-c2ccc(CN3CCOCC3)cc2)n1)NC1CCCCC1	25.3% (inactive)
CC(=O)c1sc(NC(=O)c2ccc(C)cc2)nc1C	6.9% (inactive)
CC(=O)CCS(=O)(=O)c1ccc(C)c(C)c1	-62.6% (inactive)
CC1Cc2ccccc2N1C(=O)Cn1cnc2ccccc2c1=O (configuration not stated)	34.6% (inactive)
O=C(c1cnn2ccccc12)N1CCc2ccccc21	-42.7% (inactive)
Cc1cccc(NC(=O)c2sc3nc4c(c(-c5ccco5)c3c2N)CCC4)c1	17.9% (inactive)
CC(=O)Oc1cc2c(C(=O)NCCN3CCOCC3)c(C)oc2c2ccccc12	24.6% (inactive)
Cc1ccc(C(=O)Nc2nnc(-c3ccncc3)s2)o1	93.1% (active)
COc1ccc(CCNC(=O)CSc2nc(C)nc3c2oc2ccccc23)cc1OC	58% (active)
CCCc1cc(=O)[nH]c(SCC(=O)OCc2ccccc2)n1	38.5% (inactive)
O=C(Nc1ccccc1)OCc1cc(-c2ccc(Cl)cc2)on1	16.9% (inactive)
CCOC(=O)N1CCN(C(=O)C2CCN(S(C)(=O)=O)CC2)CC1	-10.2% (inactive)
Cc1ccc2nc(NCCCNC(=O)c3cnccn3)c(C#N)cc2c1	2.7% (inactive)
CC(c1ccco1)N(C(=O)Nc1ccccc1)C1CCCCC1 (configuration not stated)	81.3% (active)
O=C(Oc1cccnc1)c1cc2ccccc2oc1=O	30.1% (inactive)
CCn1ncc(C2=NOC(C(=O)Nc3ccccc3C(=O)OC)C2)c1C (configuration not stated)	-34.3% (inactive)
Cc1cccc(NC(=S)Nc2ccc(Br)cc2)c1	2.2% (inactive)

Compound	inhibition
CCCCC(=O)Nc1nc(C)c(-c2csc(Nc3ccc(Cl)cc3)n2)s1	57.3% (active)
CCOCCc1c(O)nc(SCC(=O)NCc2ccco2)[nH]c1=O	-8.3% (inactive)
COc1ccc(-c2c3c(=O)n(C)c(=O)n(C)c3cn2NC(C)=O)cc1	1.5% (inactive)
COc1ccc(C2=NO[C@@H]3C(=O)N(Cc4ccccc4)C(=O)[C@H]23)cc1OC	47% (inactive)
CC(C(=O)Nc1ccc(F)c(F)c1F)N1CCCCCC1 (configuration not stated)	13.7% (inactive)
C=C(C)Cn1c(N2CCN(CC)CC2)nc2c1c(=O)[nH]c(=O)n2C	-14.5% (inactive)
Cc1ccc(-c2nnc(-c3ccc(NC(=O)c4cccs4)cc3)o2)cc1	56.4% (active)
C1=C(N2CCOCC2)/C(=C/c2nc3ccccc3[nH]2)CC1	11.9% (inactive)
O=C(CN1C(=O)COc2ccccc21)Nc1ccc(F)cc1	39% (inactive)
O=C(CSCc1ccc([N+](=O)[O-])cc1)Nc1cccc(C(=O)Nc2ccccc2C(=O)O)c1	93.9% (active)
O=S(=O)(NCc1cccnc1)c1ccc(Br)s1	14.7% (inactive)
COC(=O)c1nc(NC(=O)c2ccccc2)n[nH]1	0.3% (inactive)
Cc1ccc(NC(=O)CCNS(=O)(=O)c2ccc3c(c2)oc(=O)n3C)cc1C	-21.7% (inactive)
CCOc1[nH]n(-c2ccc(Cl)cc2)c(=O)c1C=Nc1ccc(O)cc1	37% (inactive)
CCOC(=O)C1=C(C)Nc2sc(C(=O)c3ccc(Br)cc3)c(N)c2C1c1ccc(C(=O)OC)cc1 (configuration not stated)	91.9% (active)
O=C(OCc1cn(-c2ccc(Cl)c(Cl)c2)nn1)c1ccccc1Cl	-32.3% (inactive)
Nc1cc(OC(=O)c2ccccc2Br)nn1S(=O)(=O)c1ccccc1	61.5% (active)
COCCn1c(=O)[nH]c2cc(C(=O)NCc3cccnc3)ccc2c1=O	-1.7% (inactive)
Cc1nc2ccccc2c2oc(C(=O)NCCCN3CCC(C)CC3)cc12	7.6% (inactive)
CCOC(=O)C1CCCN(C(=O)c2cncc(Br)c2)C1 (configuration not stated)	33.3% (inactive)
COCCn1c(-c2ccc(OC)c(OC)c2)nc2ccccc21	-20% (inactive)

Compound	inhibition
Cc1cc(NC(=O)CN2CCC(O)(c3cccc(F)c3)CC2)no1	23.3% (inactive)
COC(=O)c1ccc(C2CC(=O)Nc3cc(OC)c(OC)cc32)cc1 (configuration not stated)	30.2% (inactive)
Cc1c(CCO)c(=O)[nH]n1C(=O)c1c(F)cccc1F	-4.2% (inactive)
CCOc1cc(NC(=O)c2ccco2)c(OCC)cc1NC(=O)COc1ccccc1	11.6% (inactive)
CS(=O)(=O)Nc1ccc(C(=O)N2CCCC2)cc1	17.2% (inactive)
CON(C)S(=O)(=O)c1ccc2c(c1)NC(=O)C1CCCN21 (configuration not stated)	44% (inactive)
CCCCN=C1N/C(=C\c2ccco2)C(=O)N1c1ccccc1	2.2% (inactive)
Cc1cc2ccccc2n2c(SCC(=O)N3CCN(C(=O)c4ccco4)CC3)nnc12	-4.3% (inactive)
CC(=O)c1cccc(NC(=O)C2CCCN2S(=O)(=O)c2cccc3nsnc23)c1 (configuration not stated)	92.8% (active)
COc1cc(NS(=O)(=O)c2ccc(NC(C)=O)cc2)cc(OC)c1	43.7% (inactive)
CCCCCN1CC(O)=C(c2nc(-c3ccc(Cl)cc3)cs2)C1=N	62.1% (active)
Cc1ccc(C)c(NC(=O)C2CC(=O)N(C(C)C)C2)c1 (configuration not stated)	-14.4% (inactive)
O=C(CSCc1cccs1)N1CCCC1	-22.8% (inactive)
COc1ccc2c(c1)cc1n2CCN=C1NN	42.7% (inactive)
CS(=O)(=O)NCc1ccc(C(=O)NCc2ccccc2)cc1	-6.7% (inactive)
CCOC(=O)N1CCN(CC(=O)c2ccc3c(c2)CCN3)CC1	-1.9% (inactive)
Cc1noc(C)c1S(=O)(=O)N1CCCC(C(=O)Nc2nccs2)C1 (configuration not stated)	56.5% (active)
CN1CCN(Cc2c(O)ccc3c2oc(=O)c2ccccc23)CC1	-22.3% (inactive)
Cc1cc(C)c2nc(SCCC#N)nc(C)c2c1	-19.9% (inactive)
CCN(CC)P(=O)(/C(Cl)=C\Nc1c(C)n(C)n(-c2ccccc2)c1=O)N(CC)CC	-8.4% (inactive)
